Bioassay records: PubChem BioAssay, Broad Institute
The list is not random: actives were taken first. Their share in the collection is about 0.53%.
TcdB inh = blocks C. difficile toxin B glycohydrolase activity; P18177; TcdB glycohydrolase enzymatic assay, plate reader; inhibition, % at 9.99 µM; 350,000 compounds, 0.24% hits; in the data active = inhibition above about 10%
PrP UTR inh = inhibition of PrP 5' UTR reporter expression; cell-based PrP 5' UTR mRNA reporter, plate reader; inhibition, % (test concentration not listed); 340,000 compounds, 0.35% hits; AID 488862; in the data active = inhibition above about 52%
Y pestis TopoI = blocks Yersinia pestis topoisomerase I activity; AID 504884; 360,000 compounds, 0.064% hits; activity, % at 10 µM; Y. pestis Topo-I cleavage product accumulation, plate reader; in the data active = activity above about 50%, passing the limit was not always enough
BioA inh = inhibitors of Mycobacterium tuberculosis BioA enzyme; purified M. tuberculosis BioA enzyme, plate reader; inhibition, % at 9.99 µM; 360,000 compounds, 0.096% hits; AID 602481; in the data active = inhibition above about 40%
Hits are given with their value; n = inactive; x = no result given.

SMILES	TcdB inh	PrP UTR inh	Y pestis TopoI	BioA inh
CN(C)CCCNC(=O)C[C@H]1CC[C@@H]2[C@@H](COc3ccc(NC(=O)c4ccc5c(c4)OCO5)cc3C(=O)N2C)O1	10.7	x	x	n
CC(=O)N1CCN(c2nnc(-c3ccc(C)cc3)c3ccccc23)CC1	n	n	n	x
Cc1cc(C(=O)Nc2ccc3c(c2)C(=O)N(C)[C@@H]2CC[C@@H](CC(=O)NC4CCCC4)O[C@H]2CO3)no1	n	x	x	n
COc1ccc(CCN2C(=O)c3ccccc3C2(O)c2ncc[nH]2)cc1OC (configuration not stated)	n	n	n	n
Oc1ccc(-c2cn3ccccc3n2)cc1	41.2	n	n	x
O=C(O)C[C@H]1C=C[C@@H](NC(=O)CCN2CCCCC2)[C@@H](CO)O1	n	x	x	x
C[C@H](CO)N1C[C@H](C)[C@H](CN(C)Cc2ccc(Oc3ccccc3)cc2)Oc2ccc(NS(=O)(=O)c3cn(C)cn3)cc2C1=O	n	x	x	n
CCNC(=O)[C@H]1[C@H](CO)[C@H]2Cn3c(ccc(-c4cccnc4)c3=O)[C@@H]1N2Cc1ccccc1	n	x	x	n
Clc1cccc(-c2ccc3ncnc(NCc4cccs4)c3c2)c1	11.1	n	n	n
CCCOc1ccc(/C(O)=C2/C(=O)C(=O)N(c3ccccn3)C2c2ccc(OC)cc2)cc1C (configuration not stated)	n	n	55.8	n
C[C@H]1CN([C@@H](C)CO)C(=O)c2ccccc2-c2ccccc2CO[C@@H]1CN(C)C(=O)Nc1ccc(-c2ccccc2)cc1	n	x	x	x
CCNC(=O)C[C@H]1CC[C@@H]2[C@H](COc3ccc(NC(=O)c4ccc5c(c4)OCO5)cc3C(=O)N2C)O1	12.8	x	x	n
COc1cc2c(c(OC)c1OC)-c1ccc(O)cc1[C@@H](NC(C)=O)CC2	n	68.0	n	n
O=c1[nH]c(N2CCN(Cc3ccccc3)CC2)nc2c1CCC2	n	n	n	x
Cc1nn(CC(=O)NCC(C)c2ccccc2)c(=O)c2cc3occc3n12 (configuration not stated)	n	n	n	n
CN1C(=O)c2cc(NC(=O)c3cccc(F)c3)ccc2OC[C@@H]2O[C@@H](CC(=O)NCC3CCCCC3)CC[C@@H]21	10.2	x	x	n
COC(=O)C[C@@H]1CC[C@@H]2[C@H](COC[C@H](O)CN2C(=O)Nc2ccccc2OC)O1	13.2	x	x	n
Nc1ccc(Sc2ccc(N)cc2)cc1	13.4	n	n	n
C[C@H](O)C#Cc1ccc2c(c1)O[C@@H](CN(C)C(=O)CC1CC1)[C@H](C)CN([C@H](C)CO)S2(=O)=O	n	x	x	n
CCCNC(=O)C[C@H]1CC[C@@H]2[C@@H](COc3ccc(NC(=O)c4ccc(Cl)cc4)cc3C(=O)N2C)O1	12.8	x	x	n
CCNC(=O)C[C@H]1CC[C@H]2[C@H](COc3ccc(NC(C)=O)cc3C(=O)N2C)O1	11.3	x	x	n
CCNC(=O)C[C@H]1CC[C@H]2[C@H](COc3ccc(NC(=O)c4ccc5c(c4)OCO5)cc3C(=O)N2C)O1	n	x	x	n
C[C@@H]1CN([C@@H](C)CO)C(=O)Cc2cc(NS(=O)(=O)c3cccs3)ccc2O[C@@H]1CN(C)C(=O)NC1CCCCC1	n	x	x	n
O=C(C[C@@H]1CC[C@H]2[C@@H](COC[C@@H](O)CN2C(=O)c2ccccn2)O1)NC1CCC1	10.4	x	x	n
O=C(C[C@@H]1CC[C@@H]2[C@H](COC[C@@H](O)CN2C(=O)Nc2ccc(Cl)c(Cl)c2)O1)NCc1ccncc1	10.7	x	x	n
SMILES	TcdB inh	PrP UTR inh	Y pestis TopoI	BioA inh
CC(C)C12NC(=O)NC(=O)N1CCS2 (configuration not stated)	10.1	n	n	x
c1ccc(-c2cn3ccccc3n2)cc1	n	n	n	n
COc1ccc(NC(=O)Nc2cccc3c2O[C@@H](CN(C)C(=O)Nc2ccccc2)[C@H](C)CN([C@@H](C)CO)C3=O)cc1	n	x	x	n
Cc1cnc([N+](=O)[O-])n1CCOC(=O)NC(=O)c1ccc(F)cc1	32.3	n	n	x
CC(=O)Oc1ccc2nc(/C=C/c3ccccc3)oc(=O)c2c1	12.3	n	n	n
CCN1CC(CNCc2cn(-c3ccc(OC)cc3)nc2-c2ccccc2Cl)CC1=O (configuration not stated)	10.6	n	n	x
CCCNC(=O)C[C@H]1CC[C@H]2[C@H](COc3ccc(NC(=O)c4cccc(OC)c4)cc3C(=O)N2C)O1	n	x	x	n
C[C@@H]1CN([C@H](C)CO)C(=O)c2cc(NC(=O)CCC(F)(F)F)ccc2O[C@@H]1CN(C)S(=O)(=O)c1cccs1	n	x	x	n
COc1ccccc1NC(=O)N[C@H]1CC[C@H](CCNC(=O)c2ccc3c(c2)OCO3)O[C@@H]1CO	n	x	x	n
Cc1cc(C(=O)COC(=O)c2cc(O)c3ccccc3c2O)c(C)n1CC1CCCO1 (configuration not stated)	x	n	n	n
O=C(C[C@@H]1CC[C@H](NC(=O)Nc2cccc(F)c2)[C@@H](CO)O1)NCC1CC1	n	x	x	n
Cc1cc(C(=O)COC(=O)c2ccccc2NCCO)c(C)n1CC1CCCO1 (configuration not stated)	n	n	n	n
COc1ccc(S(=O)(=O)N2C[C@H](O)COC[C@H]3O[C@H](CC(=O)NCc4ccc(Cl)c(Cl)c4)CC[C@@H]32)cc1	n	x	x	n
C[C@@H]1CN([C@@H](C)CO)S(=O)(=O)c2ccc(C3=CCCC3)cc2O[C@@H]1CN(C)C(=O)c1ccccc1	n	x	x	n
C[C@@H]1CN([C@@H](C)CO)C(=O)c2cc(NC(=O)Nc3ccc(F)cc3)ccc2O[C@@H](C)CCCCO[C@@H]1CN(C)Cc1ccncc1	x	x	x	n
S=c1[nH]nc(-c2ccccn2)n1/N=C/c1ccc(Cl)cc1	15.2	n	n	x
O=C(C[C@@H]1CC[C@H]2[C@@H](COC[C@@H](O)CN2Cc2ccc(Oc3ccccc3)cc2)O1)Nc1nccs1	26.7	x	x	n
COc1ccccc1Oc1cn[nH]c1-c1ccc(O)cc1O	19.3	n	n	x
Cc1nn(-c2ccccc2)c(Cl)c1C(=O)NCc1ccccc1F	n	n	n	n
Cc1cc(C(=O)Nc2cccc3c2O[C@@H](CN(C)Cc2ccccc2)[C@H](C)CN([C@H](C)CO)C3=O)n(C)n1	n	x	x	n
COC(=O)c1sc(N)c(C(=O)OC)c1CSc1nnnn1C	x	n	n	n
Cc1noc(C)c1S(=O)(=O)N(C)C[C@@H]1Oc2ccc(NS(=O)(=O)c3ccc(Cl)cc3)cc2C(=O)N([C@@H](C)CO)C[C@@H]1C	n	x	x	n
Oc1ccc(/C=N/N2CCN(c3ccccn3)CC2)cc1	13.0	n	n	n
O=C(COc1ccc2ccc(=O)oc2c1)NCCN1CCOCC1	13.1	x	n	n
C=CCn1c(C)cc(C(=O)COC(=O)c2ccc(N)c([N+](=O)[O-])c2)c1C	n	n	n	x
CCCCCCCCNS(=O)(=O)CCNCc1ccccc1OC	n	n	52.8	n
Cc1ccnc2c1ccc1c(C)ccnc12	x	54.5	n	n
CCNC(=O)C[C@H]1CC[C@@H]2[C@@H](COc3ccc(NC(=O)c4ccc5c(c4)OCO5)cc3C(=O)N2C)O1	14.0	x	x	n
CCCCCCCCN1[C@@H](CC(C)=O)c2cc(C(F)(F)F)ccc2S1(=O)=O	n	n	66.3	n
Cc1ccc(S(=O)(=O)N2CC(CO)=CCC2c2ccccc2)cc1 (configuration not stated)	25.5	x	x	x
